From PubChem
Rows were chosen to be rich in hits. Some 6.6% of all compounds tested hit in one or more screens of this group.
Anthrax LF inh2 = Bacillus anthracis LF protease inhibitors, primary screen, biochemical, multiplex microsphere, MLPCN library; Lethal factor (Bacillus anthracis), P15917; multiplex microsphere protease cleavage assay; inhibition, % at 10 µM; actives 0.12% (n = 360,000); AID 588501, 2011; in the data active = inhibition above about 30%; inconclusive = no clear call, values can overlap the other calls; also: plate controls were buffer without enzyme for full effect and enzyme alone for no effect
BoNT A protease = BoNT/A light chain protease inhibitors, primary screen, biochemical, flow cytometry, MLPCN library; Botulinum neurotoxin type A light chain protease (Clostridium botulinum A str. ATCC 3502); multiplex microsphere protease substrate cleavage; inhibition, % at 10 µM; actives 0.17% (n = 360,000); in the data active = inhibition above about 30%; inconclusive = no clear call, values can overlap the other calls; also: plate controls were buffer without enzyme for full effect and enzyme alone for no effect
GDH-TPI counter-1 = GDH-TPI coupling enzyme inhibitors, primary screen, artefact control for M. tuberculosis FBA inhibitor project, biochemical, absorbance, full deck; inhibition, % at 4.8 µM; GDH-TPI coupled enzyme counterscreen, NADH absorbance; actives 1.2% (n = 360,000); in the data active = inhibition above about 30%;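 also: 0% = DMSO wells and 100% = wells lacking the enzyme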
FBA Mtb inh = Mtb FBA enzyme inhibitors, primary screen, biochemical, fluorescence, strain H37Rv; purified M. tuberculosis FBA, fluorescence read-out; Fructose-bisphosphate aldolase (Mycobacterium tuberculosis (strain ATCC 25618 / H37Rv)), …; inhibition, % at 1 µM; actives 2.3% (n = 360,000);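 also: 0% = vehicle and 100% = reference inhibitor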
Target sequence (P9WQA3 whole entry, looked up): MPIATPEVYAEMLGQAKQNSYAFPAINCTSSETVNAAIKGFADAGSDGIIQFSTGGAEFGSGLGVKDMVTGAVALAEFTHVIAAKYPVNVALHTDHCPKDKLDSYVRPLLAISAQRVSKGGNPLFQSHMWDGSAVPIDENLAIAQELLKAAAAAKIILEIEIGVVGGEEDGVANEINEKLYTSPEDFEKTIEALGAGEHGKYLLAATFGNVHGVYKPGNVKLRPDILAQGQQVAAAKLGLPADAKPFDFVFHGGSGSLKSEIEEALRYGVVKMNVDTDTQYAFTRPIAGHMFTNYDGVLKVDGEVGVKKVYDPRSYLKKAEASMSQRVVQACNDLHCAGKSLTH
BoNT-F LC inh = BoNT/F light chain protease inhibitors, primary screen, biochemical, flow cytometry, MLPCN library. Botulinum neurotoxin type F light chain protease (Clostridium botulinum). Multiplex microsphere protease cleavage assay. inhibition, % at 10 µM. actives 0.22% (n = 360,000); in the data active = inhibition above about 35%, passing the limit was not always enough; inconclusive = no clear call, values can overlap the other calls; also: plate controls were buffer without enzyme for full effect and enzyme alone for no effect
Autofluor counter = counter-screen for toxin protease inhibitors: compound fluorescence; compound autofluorescence counterscreen, microsphere flow cytometry; active compounds read high; actives 3.1% (n = 360,000); fluorescence intensity (concentration not given with the values); in the data active = fluorescence intensity above about 16000; inconclusive = no clear call, values can overlap the other calls
Mtb FBA inh conf = M. tuberculosis aldolase blockers, biochemical, fluorescence, strain H37Rv, confirmation; shares compounds with FBA Mtb inh; purified M. tuberculosis FBA, fluorescence read-out; inhibition, % at 1 µM; actives 78% (n = 5,600); AID 651616, 2012;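 also: 0% = vehicle wells and 100% = reference inhibitor wells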
GDH-TPI counter-2 = GDH-TPI coupling enzyme inhibitors, artefact control for M. tuberculosis FBA inhibitor project, biochemical, fluorescence, high throughput; GDH-TPI coupled enzyme counterscreen; inhibition, % at 1 µM; AID 652141, 2013; actives 81% (n = 5,600); shares compounds with FBA Mtb inh; in the data active = inhibition above about 10%
Active calls of the source: *; ? = inconclusive; . = no result given; + = active, no number. Rule as the data show it, unless noted: active = inhibition above about 27%; inactive = the rest.

SMILES	Anthrax LF inh2	BoNT A protease	GDH-TPI counter-1	FBA Mtb inh	BoNT-F LC inh	Autofluor counter	Mtb FBA inh conf	GDH-TPI counter-2
CCOCCCNC(=S)NCCNc1nc2c(C)cccc2cc1C#N	6	11	13	57*	-17	7251	33*	29*
CCc1noc(C)c1C(=O)N1CCN(S(=O)(=O)c2ccc(Br)cc2)CC1	-6	1	10	2	6	6305	.	.
Nc1[nH]c(C(=O)c2ccccc2)c(-c2ccncc2)c1C(=O)NC1CC1	0	0	.	.	5	6103	.	.
CCOC(=O)CC1(C)NC(=O)c2c(C)sc(C(=O)OCC)c2N1 (centres undefined)	0	-1	17	55*	-1	3392	2	-2
Cc1nc2oc3c(NCC4CCCO4)ncnc3c2c2c1COC(C)(C)C2 (centres undefined)	-3	1	11	102*	-2	22824*	+	185*
CCn1c(CC(C)C)n[nH]c1=S	5	0	-14	-2	0	3588	.	.
CC1=CC(c2ccccc2)n2nc(NC(=O)CCC(=O)O)nc2N1 (centres undefined)	4	0	28	81*	1	4871	-4	-5
Cc1cc(OC(C)C(=O)NCC2CCC(C(=O)O)CC2)c2c(C)cc(=O)oc2c1 (centres undefined)	-10	0	9	86*	-11	3981	195*	190*
CC1=CC(c2ccccc2)n2nc(NC(=O)CCCC(=O)O)nc2N1 (centres undefined)	4	0	-5	62*	17	3856	83*	73*
Cc1ccc(C)c(-n2c3nc(=O)n(C)c(=O)c-3cc3ccccc32)c1	-10	3	19	100*	23	5297	+	+
COC(=O)c1ccc2nc(-c3ccc(S(C)(=O)=O)cc3)cn2c1	-1	-1	-6	36*	-6	3875	141*	142*
COc1ccc(OC)c(/C=C/C(=O)N2CCN(S(=O)(=O)c3cc(C)ccc3C)CC2)c1	?	3	4	16	1	?	.	.
COC(=O)Cn1c2ccccc2c(=O)n1C(C)C	-8	0	.	.	-3	4706	.	.
CCOc1ccc2oc(C(=O)N3CCN(c4ccccn4)CC3)c(C)c2c1	-2	1	6	4	13	5614	.	.
COc1ccc(NC(=S)Nc2ccc3c(c2)c(=O)n(C)n3-c2ccccc2)cc1	-5	0	8	25	-4	4070	.	.
Nc1ccc(C(=O)C(=O)c2ccccc2)cc1	.	.	28	3	.	.	.	.
COCc1cc(C)nc(N)c1C#N	3	1	3	29*	11	3614	+	+
COc1cc(O)c(C(CC(=O)N2CCOCC2)c2cc(OC)c(OC)c(OC)c2)c(OC)c1 (centres undefined)	-1	0	-6	-3	3	3607	.	.
CC(C)(C)OC(=O)N(CC1CCNCC1)C(=O)c1[nH]c(C(F)(F)F)nc1-c1ccccc1	3	0	.	-1	1	6035	.	.
CCOC(=O)c1c(N2C(=O)CC(Sc3ccccc3C(=O)O)C2=O)sc2c1CCCC2 (centres undefined)	-11	0	3	2	0	4665	.	.
COC(=O)C1=C(c2ccccc2OCc2ccccc2)C[C@@H]2CC[C@H]1N2C(=O)NCCOc1ccccc1Cl	-7	-1	-6	46*	2	4085	179*	122*
C=CCOC(=O)C1=C[C@@H](C2CCCCC2)C[C@@H](OCc2ccc(CO)cc2)O1	-4	0	-3	-1	-5	4293	.	.
O=C1N=C(N2CCN(c3ccccc3)CC2)S/C1=C/c1cccs1	0	1	26	34*	-4	2428	6	-8
Cc1ccc(S(=O)(=O)Nc2ccccc2C(=O)N2CCN(C)CC2)cc1	5	0	-1	0	18	6310	.	.
CCCC(=O)Nc1ccc(Cl)c(NC(=O)c2cccc(OC)c2)c1	0	0	1	-2	-1	3064	.	.
SMILES	Anthrax LF inh2	BoNT A protease	GDH-TPI counter-1	FBA Mtb inh	BoNT-F LC inh	Autofluor counter	Mtb FBA inh conf	GDH-TPI counter-2
Cc1cc(OC(C)C(=O)NCC(O)c2ccccc2)c2c(C)cc(=O)oc2c1 (centres undefined)	-2	0	11	71*	0	4215	111*	98*
COc1ccc2ccccc2c1/C=N/NC(=O)CC1(C)OCCCO1	-3	0	10	-1	-3	2457	.	.
O=C(O)CCC(=O)NN1C(=O)c2ccccc2NC1c1ccco1 (centres undefined)	-10	0	1	32*	-6	4637	-4	-4
Cc1c(CCO)c(=O)[nH]n1S(=O)(=O)c1ccc(F)cc1	-9	-3	4	2	-8	4928	.	.
COc1ccc2[nH]c3c(NCCCOC(C)C)ncnc3c2c1	-15	-1	2	99*	-10	3935	63*	47*
Cc1ccc(S(=O)(=O)Nc2cc(C(=O)N3CCOCC3)ccc2N2CCCCC2)cc1	0	0	-2	-2	4	3168	.	.
CCCCNc1ccccc1C(=O)OCC(=O)Nc1ccc(S(N)(=O)=O)cc1	-12	6	-11	48*	11	17458*	34*	23*
Cc1ccn2cc(-c3cccc(NS(C)(=O)=O)c3)nc2c1	-2	0	4	37*	-2	2081	60*	31*
COc1ccc(OC)c2[nH]c(=O)c(CCNC(=O)Cc3cccs3)cc12	1	0	7	2	-4	3252	.	.
CCOC(=O)N1CCC(Nc2nc3ccccc3n3nnnc23)CC1	-1	2	16	35*	4	2578	47*	40*
